Screening data deposited in PubChem by National Center for Advancing Translational Sciences (NCATS).
TDP1 cell CPT: DT40-hTDP1 cell growth loss with CPT. chicken DT40 Tdp1-/-;hTDP1 cells + 20 nM CPT, ATP luminescence, 48 h. Potency, µM (series often up to 46.2 µM), without a hit: at the highest dose activity change, negative = growth inhibition, usual class: inhibitors. actives 12% (n = 420,000); further: potency means the concentration at half of the fitted maximal effect; on the % scale 0 is the no-effect control and ±100 the full control effect; nearly all actives have a fitted effect of over 55% in size
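Chicken DT40 Tdp1-/- cells complemented with human TDP1, 400 cells/well, exposed to compounds plus 20 nM camptothecin for at least 48 h at 37 C; viability read as ATP content by CellTiter-Glo luminescence.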
IL1B secr inh: inhibitors of inflammasome signaling (IL-1 beta secretion) | THP-1 LPS/ATP IL-1B secretion, AlphaLISA, 16 h; active compounds read low | activity change, % at 57.5 µM | actives 4.7% (n = 360,000); in the data active means activity change below about -50%; inconclusive means mostly about -30% to -49%; further: on the % scale 0 is the no-effect control and ±100 the full control effect
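Secreted IL-1B measured by AlphaLISA bead assay after 16 h compound exposure of THP-1 cells; compounds (final up to 57.5 uM) added 1 h before LPS (250 ng/mL) and ATP (1.25 mM) stimulation; lower signal means less secretion.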
SW480 rerep: induces DNA re-replication in SW480 colon adenocarcinoma cells; SW480 DNA re-replication, Hoechst DNA content imaging, 48 h; Potency, µM (doses to about 46.1 µM), for the others: at the top dose re-replication activation, usual class: activators; actives 1.8% (n = 340,000); further: potency means the concentration at half of the fitted maximal effect; % of control where 0% means no effect; nearly all actives have a fitted effect of over 55% in size
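Cells (250 per well) received 23 nL compound or DMSO by pin tool and were kept 48 hr at 37 C, 5% CO2. Nuclei were then stained with Hoechst for 40 min and scanned for DNA content.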
BCR signal inh: blocks chronic active B-cell receptor signaling; ABC-DLBCL IkBa-CBG/CBR reporter, luminescence ratio, 4 h; Potency, µM (highest dose often 46.1 µM), without a hit: top-dose activity change, negative = inhibition, most hits filed as inhibitors; actives 0.05% (n = 340,000); active means well fitted inhibition curve with a large enough effect in the signal ratio, with a control signal flat, not every such curve was filed as active; inconclusive means small, poorly fitted or top-dose-only effect, or effect the other way, or a change in a side signal; the % refers to the signal ratio;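 further: potency means the concentration at half of the fitted maximal effect; plate controls were basal doxycycline-induced cells for no effect and cells given 10 µM MG132 for full effect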
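Cell line TMD8 (human ABC DLBCL), stably expressing tet-inducible CBG68-IkBa fusion and CBR; IMDM/0.5% FBS; cpd up to 46 uM; dox induction, 4 h, 37C/5% CO2; dual luminescence; green/red ratio; MG132 control.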
TDP1 cell noCPT: qHTS for Inhibitors of human tyrosyl-DNA phosphodiesterase 1 (TDP1): qHTS in cells in absence of CPT | DT40 Tdp1-/- hTDP1 cells, no CPT, ATP luminescence, 48 h | Potency, µM (highest dose often 46.2 µM), without a hit: at the highest dose activity change, negative = growth inhibition, usual class: inhibitors | actives 15% (n = 420,000); further: potency means the concentration at half of the fitted maximal effect; on the % scale 0 is the no-effect control and ±100 the full control effect; nearly all actives have a fitted effect of over 55% in size
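Compound effects on proliferation are scored in DT40 Tdp1-/-;hTDP1 cells in the absence of CPT. ATP levels (CellTiter-Glo luminescence) are recorded after a ≥48 hr, 37 °C incubation.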
MCF10A rereplic: DNA re-replication induction in MCF 10a cells; MCF 10A DNA re-replication, Hoechst nuclear intensity, 48 h; Potency, µM (titrated, usually from 46.1 µM), without a hit: top-dose activity, positive = re-replication, actives largely listed as activators; actives 2.9% (n = 350,000); AID 624296; further: potency means the concentration at half of the fitted maximal effect; % of control where 0% means no effect; nearly all actives have a fitted effect of over 50% in size
Numbers without * were called inactive; ? = inconclusive; nt = not tested or not shown; ! = not active in a repeat; [ ] = dose if it differs, or a comment. Hits are enriched below; roughly 19% of the tested compounds scored in any of these assays. Unless noted, the call rests on the fitted dose curve; in most records, active means well fitted curve in the direction sought with a large enough effect; inconclusive means small, poorly fitted or top-dose-only effect, or another doubt; inactive means no such curve, though single readings can be large; an effect the other way counts as inactive or inconclusive.

SMILES	TDP1 cell CPT	IL1B secr inh	SW480 rerep	BCR signal inh	TDP1 cell noCPT	MCF10A rereplic
CCCCOP(=O)(OCCCC)C(O)c1ccc(N(C)C)cc1 (configuration not stated)	?	-14	0%	?	?	11%
N#Cc1ccccc1Cn1cc(C(=O)c2ccccc2F)c2ccccc21	?	-4	8%	0%	?	18%
CCCC(=O)O[C@]1(C(=O)COC(=O)CC)[C@@H](C)C[C@H]2[C@@H]3CCC4=CC(=O)C=C[C@]4(C)[C@@]3(F)[C@@H](O)C[C@@]21C	?	nt	nt	nt	24µM*	nt
CN(C)C(=O)Oc1ccc[n+](C)c1	4%	11	-6%	3%	2%	0%
c1ccc(-c2ccc(CN3Cc4ccccc4-n4nncc4C3)cc2)cc1	4.6µM*	49	nt	nt	5.2µM*	nt
COc1ccc(/C=C/C(=O)Nc2ccc(C)cc2)cc1	-24%	nt	nt	nt	?	nt
Cc1ccc(NC(=O)N(Cc2ccc3c(c2)OCO3)C2CCN(Cc3ccccc3)CC2)cc1Cl	4.6µM*	nt	nt	nt	15µM*	nt
COc1cc(OC)c(OC)cc1CNCCc1ccc2c(c1)OCO2	?	-10	-3%	0%	?	18%
O=C(Oc1ccc2ccc(OC(=O)N3CCCCCC3)cc2c1)N1CCCCCC1	12µM*	22	5%	-1%	21µM*	?
CC(=O)c1cn(Cc2ccc(F)cc2)c2ccccc12	21µM*	30	2%	19%	18µM*	?
O=P(O)(O)C12CC3CC(CC(C3)C1)C2	1%	26	-8%	-3%	11%	-2%
COc1ccc(CCNc2nc3c(c(=O)n(C)c(=O)n3C)n2Cc2ccc(F)cc2)cc1OC	6.5µM*	nt	nt	nt	3.3µM*	nt
COc1ccc(CCn2c(NN=C3CCCCC3)nc3c2c(=O)[nH]c(=O)n3C)cc1	?	37	5%	0%	16µM*	-1%
Cc1cc(C)cc(-n2c(SCC(=O)NCc3ccc(F)cc3)nc3c([nH]c4ccccc43)c2=O)c1	?	nt	nt	nt	16µM*	nt
C=C1C(=O)O[C@@H]2C[C@@H](C)[C@@H]3C=CC(=O)[C@@]3(C)[C@@H](OC(=O)CC(=O)O[C@H]3[C@@H]4C(=C)C(=O)O[C@@H]4C[C@@H](C)[C@@H]4C=CC(=O)[C@]43C)[C@H]12	0.058µM*	0	?	?	0.073µM*	?
CN(C(=O)Oc1ccc(C(=O)c2ccc(Cl)cc2)cc1)c1ccccc1	23µM*	-20	-1%	-2%	16µM*	2%
N#CC12CNCC1CN=N2 (configuration not stated)	-1%	3	-7%	-1%	5%	-1%
CC(=O)C1CCC2C3CCC4=CC(=O)CC[C@@]4(C)C3CC[C@]12C (some centres not stated)	13µM*	nt	nt	nt	15µM*	nt
CCN(CC)P(=O)(Nc1ccc([N+](=O)[O-])cc1)c1c(C)nn(CCC#N)c1NC(=O)c1ccc(Cl)cc1 (configuration not stated)	0%	20	-2%	?	-15%	4%
CC[C@H]1C[C@H]2[C@@H]3CCC4=CC(=O)CC[C@@H]4[C@H]3CC[C@]2(C)[C@H]1O	?	nt	nt	nt	-11%	nt
CCc1ccc(N2C(=O)NC(=O)/C(=C\c3cccn3CCOc3ccc(C(C)C)cc3)C2=O)cc1	21µM*	-22	?	8%	16µM*	7.3µM*
CC(Cc1ccccc1)NC(=O)Cc1ccc([N+](=O)[O-])cc1 (configuration not stated)	-17%	21	-3%	4%	-2%	8%
Cc1ccc(S(=O)(=O)N(C)C[C@@H]2Oc3ncc(Br)cc3C(=O)N([C@H](C)CO)C[C@@H]2C)cc1	?	-5	nt	nt	?	nt
CC(CN(C)C1CCN(C)CC1)c1ccccc1 (configuration not stated)	-9%	-12	?	1%	2%	?
CCOC(=O)C1(c2ccccc2)CCN(CCC(=O)Nc2ccc(C(=O)OC)cc2)CC1	21µM*	-27	4%	7%	?	?
SMILES	TDP1 cell CPT	IL1B secr inh	SW480 rerep	BCR signal inh	TDP1 cell noCPT	MCF10A rereplic
CCOC(=O)[C@]12Cc3cc(C)ccc3[C@H]1N(CCC(=O)OC)C(=O)c1ccccc12	23µM*	-113*	nt	nt	16µM*	nt
Cc1ccc2c(C)cccc2c1	-7%	11	0%	nt	-4%	-22%
Cc1nc2ccccc2c(=O)n1-c1ccc(F)cc1F	-5%	27	1%	?	-21%	-6%
O=C(Nc1ccccc1Cl)Oc1ccc(-c2ccccc2)cc1	-12%	-4	12%	?	-21%	13%
C(#CCN1CCCCC1)CN1CCCCC1	14%	16	nt	nt	11%	nt
COC(=O)C1=C(c2ccc(F)cc2OCc2ccccc2)C[C@@H]2CC[C@H]1N2C(=O)N1CCC(C)CC1	?	-1	-4%	0%	?	?
Cc1ccc(Cl)cc1N1CCN(CCN)CC1	16µM*	?	3%	?	?	27%
Cc1ccc(NC(=O)Cn2c(=O)oc3cc(S(=O)(=O)N4CCCCCC4)ccc32)cc1Cl	12µM*	nt	nt	?	21µM*	nt
CCCCn1nc(C)c(C(=O)O)c1Cl	5%	-1	3%	2%	-7%	-3%
